12-LOX inh: inhibitors of human 12S-lipoxygenase ALOX12. 1.1% of 580,000 active. P18054. Potency, µM (titrated, usually from 108 µM), inactives show top-dose activity change, negative = inhibition, hits mostly inhibitors. purified 12hLO, xylenol orange hydroperoxide absorbance. AID 1671190; note: potency is the fitted concentration of half-maximal effect
Target sequence (P18054 whole entry, looked up): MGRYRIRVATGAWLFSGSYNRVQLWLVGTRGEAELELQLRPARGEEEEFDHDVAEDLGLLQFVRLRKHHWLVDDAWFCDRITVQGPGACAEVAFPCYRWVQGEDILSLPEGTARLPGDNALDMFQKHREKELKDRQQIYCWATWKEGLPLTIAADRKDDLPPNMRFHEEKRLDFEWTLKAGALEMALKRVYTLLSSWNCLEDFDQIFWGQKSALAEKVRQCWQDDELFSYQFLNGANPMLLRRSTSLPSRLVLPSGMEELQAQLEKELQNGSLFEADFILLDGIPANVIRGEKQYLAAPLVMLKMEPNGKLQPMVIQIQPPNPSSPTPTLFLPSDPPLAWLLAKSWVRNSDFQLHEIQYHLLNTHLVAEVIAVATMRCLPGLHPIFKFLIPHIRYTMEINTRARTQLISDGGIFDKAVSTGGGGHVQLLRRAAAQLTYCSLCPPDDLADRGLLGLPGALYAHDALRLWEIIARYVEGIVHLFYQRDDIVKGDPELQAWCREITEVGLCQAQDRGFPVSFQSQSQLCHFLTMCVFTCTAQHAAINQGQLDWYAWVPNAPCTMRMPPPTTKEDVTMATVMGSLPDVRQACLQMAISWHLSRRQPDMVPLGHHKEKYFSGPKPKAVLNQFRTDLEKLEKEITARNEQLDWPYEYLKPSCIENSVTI
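Purified human 12hLO (150 nM final) in 25 mM Hepes, 0.01% Triton X-100, pH 7.0 was preincubated 15 min at room temperature with compound. Then 40 uM arachidonic acid was added, 30 min. Hydroperoxide was read by Fe-XO absorbance ratio 573/405 nm.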
HT1080-NT tox: kills 2HG-producing HT-1080-NT fibrosarcoma cells. HT-1080-NT fibrosarcoma viability, CellTiter-Glo ATP luminescence, 48 h. Potency, µM (doses to about 46.1 µM), for the others: top-dose activity, negative = less viability, hits mostly cytotoxic. 1.6% of 360,000 active. AID 686970;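 note: NT is the 2HG producing partner of a matched IDH1 knockdown line; potency is the fitted concentration of half-maximal effect; 0% = DMSO-treated cells and -100% = media-only wells without cells; nearly all actives have a fitted effect of over 55% in size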
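HT-1080-NT; 750 cells/well; 5% FBS RPMI; 48 h compound, 37 degrees C; CellTiter-Glo luminescence; curve fitting and curve-class assignment.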
HT1080 IDH1KD tx: HT-1080 IDH1 knockdown cell toxicity (counter line) | HT-1080 IDH1 knockdown viability, ATP luminescence, 48 h | Potency, µM (top dose mostly 46.1 µM), without a hit: at the top dose activity, negative = toxicity, actives largely listed as cytotoxic | 2% of 360,000 active | AID 686971;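 note: potency is the fitted concentration of half-maximal effect; 0% = DMSO wells and -100% = cell-free medium wells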
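CellTiter-Glo luminescence after 48 h compound exposure at 37 degrees C of IDH1-knockdown HT-1080 cells in 5% FBS RPMI. %Activity scaled between DMSO wells and cell-free media wells, with curves fitted and assigned curve classes.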
IL-1B inflam inh: inflammasome signaling inhibition, IL-1 beta readout; THP-1 LPS/ATP IL-1B secretion, AlphaLISA, 16 h; hits give low values; activity change, % at 57.5 µM; 4.7% of 360,000 active; in the data active = activity change below about -50%; inconclusive = mostly about -30% to -49%
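THP-1 cells pretreated 1 hr with compounds (up to 57.5 uM final), then stimulated with LPS (250 ng/mL final) plus ATP (1.25 mM final); secreted IL-1B measured by AlphaLISA after 16 hr, decreased signal indicating inhibition.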
DT40 TDP1 CPT: DT40-hTDP1 cell growth loss with CPT | chicken DT40 Tdp1-/-;hTDP1 cells + 20 nM CPT, ATP luminescence, 48 h | Potency, µM (doses to about 46.2 µM), inactives show top-dose activity change, negative = growth inhibition, hits mostly inhibitors | 12% of 420,000 active; note: potency is the fitted concentration of half-maximal effect; nearly all actives have a fitted effect of over 55% in size
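Chicken DT40 Tdp1-/- cells stably complemented with human TDP1 were seeded at 400 cells/well in medium containing 20 nM camptothecin, exposed to pin-transferred compounds, and grown at 37 °C for at least 48 hr. Viability was read as ATP luminescence.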
TDP1 cell noCPT: qHTS for Inhibitors of human tyrosyl-DNA phosphodiesterase 1 (TDP1): qHTS in cells in absence of CPT; Potency, µM (series often up to 46.2 µM), for the others: at the top dose activity change, negative = growth inhibition, actives largely listed as inhibitors; AID 686978, 2013; DT40 Tdp1-/- hTDP1 cells, no CPT, ATP luminescence, 48 h; 15% of 420,000 active; note: potency is the fitted concentration of half-maximal effect; nearly all actives have a fitted effect of over 55% in size
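Growth of hTDP1-complemented DT40 Tdp1-knockout cells is measured by ATP luminescence after at least 48 hr compound exposure at 37 °C, with DMSO substituting for the 20 nM CPT used in the parallel screen.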
An asterisk follows results filed as active; ? = inconclusive; nt = not tested or not shown; [ ] = another dose, or the depositor's remark. Only a selection was taken, and hits are over-represented in it overall. Unless noted, calls come from the whole dose curve; as a rule, active = well fitted curve in the direction sought with a large enough effect; inconclusive = small, poorly fitted or top-dose-only effect, or another doubt; inactive = no such curve, though single readings can be large; an effect the other way counts as inactive or inconclusive. Unless noted, % is set by controls: 0 for no effect and ±100 for the full control effect.

SMILES	12-LOX inh	HT1080-NT tox	HT1080 IDH1KD tx	IL-1B inflam inh	DT40 TDP1 CPT	TDP1 cell noCPT
O=c1[nH]c(=O)n(-c2ccccc2F)c(O)c1/C=C1\C=Nc2ccccc21	0%	-24%	-15%	46	16µM*	21µM*
CCCCSc1nc2c(cnn2-c2ccccc2)c(=O)n1N	7%	1%	-16%	-51*	-27%	?
COC(=O)C1=C(N)Oc2cc(C)oc(=O)c2C12C(=O)Nc1ccccc12 (configuration not stated)	100%	3%	4%	10	?	16µM*
COC(=O)CSC1=NP(=S)(SCC(=O)OC)N2CCCC2=C1C#N (configuration not stated)	0%	5%	0%	-94*	-26%	?
CC(=O)N1CCC(C(=O)N2CCC3(CC2)c2nccn2-c2ccccc2CN3C)CC1	18%	nt	nt	nt	nt	nt
c1cc(OCCN2CC2)ccn1	4%	-6%	-13%	14	3.3µM*	7.3µM*
O=C1NC(=S)NC(=O)C1c1ccccc1	32µM*	17%	8%	17	0%	1%
CN(CCc1ccccn1)C[C@H]1CN2CC[C@H]1C[C@@H]2CNS(=O)(=O)c1ccccc1	5%[176 µM]	nt	nt	nt	nt	nt
O=C(NC1CC1)[C@H]1CN2CC[C@H]1C[C@@H]2Cn1cc(-c2ccc(-c3ccccc3)cc2)nn1	4%[176 µM]	nt	nt	nt	nt	nt
COc1ccc(S(=O)(=O)N(C)C[C@H]2Oc3c(NC(=O)NC4CCCCC4)cccc3C(=O)N([C@H](C)CO)C[C@@H]2C)cc1	3%	-3%	-13%	-55*	?	?
CCCCCC[C@H]1C(=O)O[C@H](C)[C@H](NC(=O)c2cccc(NC=O)c2O)C(=O)O[C@@H](C)[C@@H]1OC(=O)CC(C)C	-12%[57.4 µM]	nt	nt	nt	0.017µM*	0.019µM*
CC(=O)NCCCC(=O)N1C2CCC1CN(Cc1cccnc1)C2	3%[6.33 µM]	nt	nt	nt	nt	nt
Cc1cc(OCC(=O)N2CCC(C(=O)NCC(C)C)CC2)c2c3c(c(=O)oc2c1)CCCC3	-15%	13%	15%	46	-19%	13µM*
COc1ccccc1CNC(=O)[C@H]1CN2CC[C@H]1C[C@@H]2Cn1cc(-c2ccccn2)nn1	-5%[176 µM]	nt	nt	nt	nt	nt
CC(C)N1C[C@@H]2OCC(=O)N(Cc3ccccn3)[C@@H]2C1	61%[176 µM]	nt	nt	nt	nt	nt
O=c1[nH]c(=S)n(C2CC2)c(O)c1/C=N/Nc1cccc2ccccc12	?	-1%	-9%	6	16µM*	?
CC1CCC(NCCc2ccc3c(c2)OCO3)CC1 (configuration not stated)	?	4%	-9%	-5	?	?
CCCCOC(=O)COc1cc(C)cc2oc(=O)c3c(c12)CCC3	?	-3%	2%	-8	4%	-13%
CCCC(CCC)C(=O)OC[N+](C)(C)CCOC(=O)C(O)(c1ccccc1)C1CCCC1 (configuration not stated)	-8%	4%	1%	?	?	12µM*
CCCCn1c(=O)c(C(=O)Nc2ccccn2)c(O)c2ccccc21	7%	0%	5%	37	3.3µM*	4.1µM*
Cc1ccc(-c2cc(-c3ccccc3)cc(-c3ccccc3)[n+]2-c2ccccc2)cc1	?	?	12µM*	-100*	1.6µM*	0.92µM*
NS(=O)(=O)c1ccc(-c2ccc(C=C3C(=O)NC(=O)NC3=O)o2)cc1	0%	13%	9%	39	-25%	-1%
CS(=O)(=O)c1ccc([C@@H](O)[C@@H](CF)NC(=O)C(Cl)Cl)cc1	8%	28%	1%	16	4.1µM*	2.9µM*
CN(Cc1cccc(-c2ccncc2)c1)C(=O)Oc1ccc([N+](=O)[O-])cc1	nt	?	?	-26	21µM*	16µM*
COc1ccc(C)cc1NC(=O)c1c(C)nn(Cc2ccccc2)c1Cl	-12%	-21%	-10%	-98*	5%	?

From PubChem
